Compound activity as filed in PubChem BioAssay.
Sfp inh = Sfp phosphopantetheinyl transferase inhibition | Q9F4F7 | Biochemical Sfp PPTase activity, qHTS | Potency, µM, inactives show largest response in the series, negative = inhibition, actives largely listed as inhibitors | 3.5% of 310,000 active | AID 1490;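 note: the enzyme is Sfp with the accession as filed and its product quenches rhodamine fluorescence; potency is the fitted concentration of half-maximal effect; 0% = enzyme reaction without inhibitor and -100% = no enzyme wells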
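Compounds were incubated with enzyme (final 15 nM) for 15 min at room temperature before substrate addition started the reaction. Fluorescence at 525 nm excitation, 598 nm emission was recorded immediately and after 30 minutes.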
MmCpn inh = inhibitors of Methanococcus maripaludis chaperonin TRiC (MmCpn) | purified Mm-Cpn ATPase, ADP Transcreener TR-FRET | Potency, µM (highest dose often 76.9 µM), for the others: top-dose activity, negative = inhibition, hits mostly inhibitors | 0.031% of 330,000 active; note: potency is the fitted concentration of half-maximal effect; nearly all actives have a fitted effect of over 80% in size
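Inhibition of chaperonin ATP hydrolysis is measured as reduced ADP production, detected by competitive TR-FRET in which signal falls with ADP. Final enzyme 25 nM and ATP 10 uM, reacted 30 min at 37°C.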
CCT modulator = modulators of cytosolic chaperonin (CCT/TRiC) activity; purified chaperonin ATPase assay, HTRF ADP detection, 30 min; activity change, % (test concentration not listed), hits read low; 0.3% of 360,000 active; AID 651819; in the data active = activity change below about -30%
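TRiC (40 or 20 nM final, by batch activity) in 30 mM Tris pH 7.4, 100 mM KCl, 5 mM MgCl2, 1 mM DTT was treated with compound at 76 uM single dose, then 10 uM ATP, 30 min at 37 °C. ADP was read by HTRF Transcreener.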
VDR inhibitor = vitamin D3 receptor (human) inhibition. P11473. VDR-SRC2-3 peptide fluorescence polarization, 2 h. Potency, µM, for the others: max response, negative = inhibition, most hits filed as inhibitors. 0.93% of 400,000 active. AID 504847; note: potency is the fitted concentration of half-maximal effect
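Inhibition of the VDR/SRC2-3 peptide interaction is quantified by fluorescence polarization. Compounds (23 nl, pintool) incubate with the reagents for 2 hours at ambient room temperature.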
G9a inh = blocks human histone lysine methyltransferase G9a; Q96KQ7; G9a H3K9 monomethylation, AlphaScreen, 2 h; Potency, µM (highest dose often 102 µM), for inactives: top-dose activity, negative = inhibition, most hits filed as inhibitors; 8.8% of 350,000 active; AID 504332; note: potency is the fitted concentration of half-maximal effect; nearly all actives have a fitted effect of over 75% in size
Target sequence (Q96KQ7 913-1193 limits assumed): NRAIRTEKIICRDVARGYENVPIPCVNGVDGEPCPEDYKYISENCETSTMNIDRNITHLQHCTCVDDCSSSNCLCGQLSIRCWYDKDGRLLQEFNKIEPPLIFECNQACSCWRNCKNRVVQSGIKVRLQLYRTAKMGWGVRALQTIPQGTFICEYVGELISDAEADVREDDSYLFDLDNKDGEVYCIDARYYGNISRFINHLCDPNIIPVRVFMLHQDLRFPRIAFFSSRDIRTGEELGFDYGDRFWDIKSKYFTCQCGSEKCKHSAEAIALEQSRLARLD
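G9a (20 nM) was preincubated 15 min with compound, then reacted 2 h at room temperature with 500 nM biotin-H3K9 peptide and 20 µM SAM. Monomethyl-H3K9 detected by AlphaScreen using anti-H3K9me1 antibody.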
PLK1 PBD block = inhibitors of human PLK1 polo-box domain binding; P53350; Plk1 PBD binding of FITC phosphopeptide, fluorescence polarization; Potency, µM, without a hit: max response, negative = inhibition, actives largely listed as inhibitors; 2.8% of 360,000 active; AID 720504; note: potency is the fitted concentration of half-maximal effect; series mostly up to about 57 µM; nearly all actives have a fitted effect of over 65% in size
* marks the source's active call; other numbers are inactive results; ? = inconclusive; . = no result shown; [ ] = remark or other dose. Shown are actives, neighbours in structure and some others; about 10% of the full set was active somewhere. Unless noted, calls come from the whole dose curve; as a rule, active = well fitted curve in the direction sought with a large enough effect; inconclusive = small, poorly fitted or top-dose-only effect, or another doubt; inactive = no such curve, though single readings can be large; an effect the other way counts as inactive or inconclusive. Unless noted, % is set by controls: 0 for no effect and ±100 for the full control effect.

SMILES	Sfp inh	MmCpn inh	CCT modulator	VDR inhibitor	G9a inh	PLK1 PBD block
CCCCC(Br)C(=O)Nc1ccc(S(=O)(=O)Nc2cc(C)nc(C)n2)cc1 (configuration not stated)	-17.4%	3.0%	-1.4	10.1%	50.1µM*	-17.2%
COC(=O)N1CCC[C@@]2(CCN(c3ccccc3)C2)C1	-0.7%	.	.	?	3.7%[12.7 µM]	.
CCOC(=O)/C=C/C(=O)Nc1ccc(S(=O)(=O)Nc2cc(C)on2)cc1	15.5%	1.4%	0.0	-7.3%	50.1µM*	-2.2%
COc1ccc(/C=C/C(=O)NCCCN2CCCCCC2)cc1	1.1%	-0.8%	-1.6	5.5%	50.1µM*	-5.2%
CN(C)c1ccc(-c2ccc3ncnc(-n4ccnc4)c3c2)cc1	-21.7%	.	.	15.8µM*	-37.4%[0.501 µM]	.
CCOC(=O)c1cnc2c(ccc3ccccc32)c1Nc1cccc(C(F)(F)F)c1	.	.	.	-1.5%	11.7%[59 µM]	.
COc1ccc(CN(C(=O)c2ccco2)c2ccccc2)cc1	-0.7%	1.8%	1.1	-11.7%	10.5%[59 µM]	-1.1%
CCOC(=O)C1CCN(c2nc3c(S(=O)(=O)c4ccccc4)nnn3c3ccsc23)CC1	.	.	.	11.1%	-16.1%[59 µM]	.
CN(C)CCCNC(=O)c1ccc(/C=N/O)nc1	8.8%	-2.2%	-0.9	-9.6%	-4.8%	-12.2%
COc1ccc(OC)c(N)c1	-25.0%	-3.3%	1.9	?	31.6µM*	-20.8%
O=C(O)c1ccc(Br)cn1	?	2.5%	2.1	-5.9%	22.4µM*	-5.6%
CCOC(=O)c1c(C)oc2ncnc(Nc3ccc(OCC)cc3)c12	.	.	.	4.0%	0.3%[59 µM]	.
CCC(=O)OC1(C)C(=O)C=C2C=C(c3ccsc3)OC=C2C1=O (configuration not stated)	?	-1.7%	0.0	?	?	26.7µM*
Cc1cccc(N2CSC3=C(C#N)C(c4ccc(C)o4)CC(=O)N3C2)c1 (configuration not stated)	2.82µM*	-10.0%	.	.	3.55µM*	.
CC(C)CNC(=O)N1CCN(S(=O)(=O)c2ccc3c(ccn3C)c2)CC1	.	.	.	14.4%	?	.
CC1=NOC(=O)/C1=C/c1ccc(O)c(Br)c1	-29.3%	2.3%	-1.1	?	44.7µM*	?
CCOc1ccc2ncc(C(=O)c3ccc(OC)cc3)c(N3CCN(CC)CC3)c2c1	3.5%	2.9%	-2.7	-2.6%	44.7µM*	-7.1%
COc1ccc(NC(=O)CSc2c3c(nc4ccc(Cl)cc24)CCCC3)cc1Cl	.	.	.	-14.0%	-0.7%[59 µM]	.
COc1ccc2oc(=N)c(C(=O)NCc3ccccc3)cc2c1	9.9%	0.2%	-8.8	?	35.5µM*	-27.7%
COc1cccc(/C=N/NC(=O)C(C)n2nnc3ccccc32)c1 (configuration not stated)	-1.0%	-0.6%	-1.8	?	5.4%[59 µM]	18.9µM*
C=CC(C)(C)c1c2c(c(O)c3c(=O)c4ccc(O)c(O)c4oc13)C=CC(C)(C)O2	11.3%	.	.	9.4%	.	.
CCOc1ccc(NC(=S)N(CCc2c(C)[nH]c3ccc(C)cc23)Cc2ccncc2)cc1	6.8%	0.4%	-2.4	0.4%	39.8µM*	-13.8%
Cc1ccc(-c2nc(C)c(CCNS(=O)(=O)c3ccc(F)c(C(F)(F)F)c3)s2)cc1	.	.	.	3.1%	2.1%[59 µM]	.
COCCNc1oc(-c2ccco2)nc1S(=O)(=O)c1ccccc1	5.2%	1.5%	0.5	-21.4%	?	-6.8%
CN(C)c1ccc(N/C=C/C(=O)c2ccccc2)cc1	20µM*	-9.9%	0.2	79.4µM*	5.62µM*	8.6%
O=C(NC(=S)Nc1ccccc1N1CCCCC1)c1ccc(F)cc1Cl	10.2%	-0.4%	0.8	-9.4%	-7.2%[12.7 µM]	3.9%
COc1ccccc1N1CCN(S(=O)(=O)c2ccc3c(c2)CCCN3C(C)=O)CC1	.	.	.	-3.2%	2.4%[59 µM]	.
